Experimental data as given in PubChem BioAssay (Tox21).
Inconclusive results are not listed. The source made the active and inactive calls. Calls come from the whole dose curve; as a rule, active = well fitted curve in the direction sought with a large enough effect in the repeat runs; inconclusive = weak or mixed curves; inactive = no such curve, though single readings can be large; an effect the other way counts as inactive or inconclusive.

Experiments:
[1] = qHTS RealTime-Glo MT Cell Viability Assay in HEK293 cells - 40 hour (AID 1224874); settings: RealTime-Glo luminescence; max response: hits give low values; note: nearly all actives have a fitted effect of over 50% in size; note: potency is the fitted concentration of half-maximal effect
How it was run: (§1)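 Nonlytic bioluminescent viability monitoring. HEK293 at 600 cells/well with reagent; 5 h settle; compound transfer by pintool; plates held at 37 C and read at set time points.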

[2] = A CellTox Green Cytotoxicity Assay to monitor cytotoxicity in HEK293 cells - 24 hour (AID 1224875); settings: CellTox Green fluorescence; series mostly up to 76.8 µM; note: nearly all actives have a fitted effect of over 45% in size; note: potency is the fitted concentration of half-maximal effect
How it was run: (§2)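 Cytotoxicity was tracked continuously in HEK293 cells by a DNA-binding dye excluded from viable cells. Compounds were transferred in DMSO 5 h after seeding; fluorescence was recorded at intervals up to 40 h.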

[3] = A CellTox Green Cytotoxicity Assay to monitor cytotoxicity in HepG2 cells - 16 hour (AID 1224876); settings: CellTox Green fluorescence; series mostly up to 76.8 µM; note: nearly all actives have a fitted effect of over 45% in size; note: potency is the fitted concentration of half-maximal effect
How it was run: (§3)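 Real-time, homogeneous cytotoxicity readout: dead-cell DNA staining by CellTox Green in HepG2 monolayers, fluorescence measured at timed intervals up to 40 h of continuous compound exposure.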

[4] = qHTS RealTime-Glo MT Cell Viability Assay in HepG2 cells - 32 hour (AID 1224877); settings: RealTime-Glo luminescence; series mostly up to 76.8 µM; note: nearly all actives have a fitted effect of over 55% in size
How it was run: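 Real-time, nonlytic viability: 600 HepG2 cells/well mixed with NanoLuc enzyme plus prosubstrate; 5 h settle, compound (DMSO) added by pintool; luminescence monitored over 40 h at 37 C.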

[5] = A CellTox Green Cytotoxicity Assay to monitor cytotoxicity in HepG2 cells - 24 hour (AID 1224878); settings: CellTox Green fluorescence; series mostly up to 76.8 µM; note: nearly all actives have a fitted effect of over 45% in size; note: potency is the fitted concentration of half-maximal effect
How it was run: as §3

[6] = A CellTox Green Cytotoxicity Assay to monitor cytotoxicity in HepG2 cells - 40 hour (AID 1224879); settings: CellTox Green fluorescence; series mostly up to 76.8 µM; note: nearly all actives have a fitted effect of over 40% in size; note: potency is the fitted concentration of half-maximal effect
How it was run: as §3

[7] = qHTS RealTime-Glo MT Cell Viability Assay in HEK293 cells - 0 hour (AID 1224880); settings: RealTime-Glo luminescence; series mostly up to 76.8 µM; note: top concentration of the series differs between compounds; nearly all actives have a fitted effect of over 45% in size
How it was run: as §1

[8] = A CellTox Green Cytotoxicity Assay to monitor cytotoxicity in HEK293 cells - 40 hour (AID 1224871); settings: CellTox Green fluorescence; series mostly up to 76.8 µM; note: nearly all actives have a fitted effect of over 45% in size
How it was run: as §2

[9] = qHTS RealTime-Glo MT Cell Viability Assay in HEK293 cells - 16 hour (AID 1224872); settings: RealTime-Glo luminescence; series mostly up to 76.8 µM; note: nearly all actives have a fitted effect of over 50% in size; note: potency is the fitted concentration of half-maximal effect; for activity change, negative = cytotoxicity: top concentration of the series differs between compounds
How it was run: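 Cells + reagent dispensed (600 cells/well, HEK293) → 5 h at 37 C/5% CO2 → 23 nL compound in DMSO pinned → 40 h at 37 C → luminescence read at 0, 8, 16, 24, 32, 40 h.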

[10] = qHTS RealTime-Glo MT Cell Viability Assay in HepG2 cells - 8 hour (AID 1224873); settings: RealTime-Glo luminescence; series mostly up to 76.8 µM; note: nearly all actives have a fitted effect of over 55% in size
How it was run: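 HepG2 cells (600/well) mixed with RealTime-Glo MT reagent, settled 5 h at 37 C/5% CO2 before compound addition. Nonlytic NanoLuc luminescence from viable-cell prosubstrate reduction read repeatedly during 40 h treatment at 37 C.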
% is set by controls: 0 for no effect and ±100 for the full control effect.

C[C@H]1C[C@H]2[C@@H]3CCC4=CC(=O)C=C[C@]4(C)[C@@]3(Cl)[C@@H](O)C[C@]2(C)[C@@]1(O)C(=O)CO
inactive: max response [1] -22.6% | Potency [2] | Potency [3] | Potency [4] | Potency [5] | Potency [6] | Potency [7]

CCCCCCCCCCCCN1CCCCCC1=O
inactive: Potency [8] | Potency [2] | Potency [4]

CCOC(=O)COC(=O)c1cc(Oc2ccc(C(F)(F)F)cc2Cl)ccc1[N+](=O)[O-]
inactive: Potency [2] | Potency [3] | Potency [4] | Potency [5] | Potency [6] | Potency [7]

CCN(CC)CCOC(=O)C(Cc1cccc2ccccc12)CC1CCCO1 (stereo unspecified)
inactive: Potency [9] | Potency [2] | Potency [4] | Potency [5] | Potency [6]

C/C=C/C(=O)CC
inactive: activity change, negative = cytotoxicity [9] 1.69% [at 15.8 µM] | max response [1] 4.11% | cytotoxicity increase [3] -0.573% [at 15.8 µM] | activity change, negative = cytotoxic [4] 0.591% [at 15.8 µM] | cytotoxicity [5] 1.31% [at 15.8 µM] | cytotoxicity increase [6] -0.322% [at 15.8 µM]

CNCCCN1c2ccccc2CCc2ccccc21
active: Potency [3] 26.8 µM | Potency [5] 26.8 µM | Potency [6] 26.8 µM
inactive: Potency [10] | Potency [2] | Potency [7]

C=CC(=O)OCCOCCOC(=O)C=C
inactive: Potency [3] | Potency [7]
active: Potency [1] 31 µM | Potency [6] 49.2 µM

CN(C)c1ccc(C(c2ccccc2)c2ccc(N(C)C)cc2)cc1
inactive: Potency [3] | Potency [4] | Potency [5] | Potency [6] | Potency [7]

COc1cc(C(=O)OCCCN2CCCN(CCCOC(=O)c3cc(OC)c(OC)c(OC)c3)CC2)cc(OC)c1OC
active: Potency [9] 5.35 µM | Potency [1] 9.52 µM | Potency [6] 23.9 µM
inactive: Potency [10] | Potency [3] | Potency [4] | Potency [7]

Clc1ccc(Cn2c(CN3CCCC3)nc3ccccc32)cc1
inactive: Potency [10] | Potency [2] | Potency [3] | Potency [4] | Potency [5] | Potency [7]

CCCCCCCCCCCCCCCCCCOS(=O)(=O)O
inactive: Potency [9] | Potency [10] | Potency [4] | Potency [7]

C=C1C(=C/C=C2\CCC[C@]3(C)[C@@H]([C@H](C)/C=C/[C@@H](O)C4CC4)CC[C@@H]23)C[C@@H](O)C[C@@H]1O
inactive: Potency [2] | Potency [3] | Potency [4] | Potency [5] | Potency [7]
active: Potency [9] 19 µM | Potency [1] 8.49 µM

O=C(Cl)c1cc(C(=O)Cl)cc(C(=O)Cl)c1
active: Potency [1] 49 µM
inactive: Potency [7]

CCCOC(C(=O)OC1CCN(C)CC1)(c1ccccc1)c1ccccc1
active: Potency [3] 19 µM | Potency [5] 23.9 µM | Potency [6] 23.9 µM
inactive: Potency [10] | Potency [4] | Potency [7]

CN(Cc1ccc(C(C)(C)C)cc1)Cc1cccc2ccccc12
inactive: Potency [9] | Potency [10] | max response [1] -22.5% | Potency [3] | Potency [4] | Potency [5] | Potency [6] | Potency [7]

COc1ccc(C(=O)c2ccc(OC)cc2O)c(O)c1
active: Potency [1] 24.7 µM | Potency [6] 15.6 µM
inactive: Potency [10] | Potency [3] | Potency [4] | Potency [5]

Cc1oc2c(NC(=O)c3c(Cl)cccc3Cl)cccc2c1C(C)(C)O
active: Potency [6] 38.9 µM
inactive: Potency [8] | Potency [2] | Potency [3] | Potency [5] | Potency [7]

COc1cc2nc(N(C)CCCNC(=O)C3CCCO3)nc(N)c2cc1OC (stereo unspecified)
inactive: Potency [8] | Potency [2] | Potency [3] | Potency [4] | Potency [5] | Potency [7]

O=[N+]([O-])c1cccc(S(=O)(=O)O)c1
inactive: Potency [10] | Potency [2] | Potency [3] | Potency [4] | Potency [5] | Potency [6]
active: Potency [1] 17.6 µM

CN(C)c1ccc(/C=C/c2ccc([N+](=O)[O-])cc2)cc1
inactive: activity change, negative = cytotoxicity [9] -4.94% [at 6.97 µM] | viability change, negative = cytotoxic [10] -4.05% [at 6.97 µM] | max response [1] -4.38% | cytotoxicity increase [3] 19.5% [at 6.97 µM] | activity change, negative = cytotoxic [4] -4.75% [at 6.97 µM] | cytotoxicity [5] 17.5% [at 6.97 µM] | cytotoxicity increase [6] 16.3% [at 6.97 µM] | activity change, negative = cytotoxicity [7] -5.79% [at 6.97 µM]

CN1CCC(=C2c3ccccc3Sc3ccccc32)CC1
inactive: Potency [9] | Potency [10] | Potency [2]
active: Potency [5] 23.9 µM | Potency [6] 23.9 µM

CCC(C)c1cc(C(C)(C)C)c(O)c(C(C)(C)C)c1 (stereo unspecified)
inactive: Potency [9] | Potency [10] | max response [1] 0.103% | Potency [3] | Potency [4] | Potency [5] | Potency [6]

C[N+]1(C)CCC(OC(=O)C(O)(c2ccccc2)C2CCCC2)C1 (stereo unspecified)
active: Potency [2] 23.9 µM
inactive: Potency [9] | Potency [10] | max response [1] 3.92% | Potency [3] | Potency [4] | Potency [5] | Potency [6] | Potency [7]

C#C[C@]1(O)CC[C@H]2[C@@H]3CCc4cc(OC5CCCC5)ccc4[C@H]3CC[C@@]21C
inactive: Potency [2] | Potency [7]
active: Potency [1] 23.9 µM

CN(C)C(=O)NC1(c2ccccc2)CCN(CC[C@@]2(c3ccc(F)c(F)c3)CN(C(=O)c3ccccc3)CCO2)CC1
inactive: Potency [8] | Potency [2] | Potency [3] | Potency [4] | Potency [5] | Potency [7]

CCCCCCCCCCO[C@@H]1O[C@H](CO)[C@@H](O)[C@H](O)[C@H]1O
inactive: Potency [9] | Potency [10] | Potency [3] | Potency [4] | Potency [5] | Potency [6]
